In publication PMC7862700, “An all-to-all approach to the identification of sequence-specific readers for epigenetic DNA modifications on cytosine”:

Columns and labels:
Experiment in all cases: DAPPL (digital affinity profiling via proximity ligation, sequencing); 10 mM Tris-HCl pH 7.5, 50 mM NaCl, 1 mM DTT, 4% glycerol, room temperature, 30 min; GST-TFs on glutathione beads, 16-mer random dsDNA library, 0.1% formaldehyde crosslink after washing; high values mean tight binding
Conditions in all cases: protein: recombinant; tags: N-terminal GST; dsDNA, one strand shown
[1] = biological target: T1, ELK4 (Homo sapiens, UniProt P28324-2 1-405)
T1 sequence: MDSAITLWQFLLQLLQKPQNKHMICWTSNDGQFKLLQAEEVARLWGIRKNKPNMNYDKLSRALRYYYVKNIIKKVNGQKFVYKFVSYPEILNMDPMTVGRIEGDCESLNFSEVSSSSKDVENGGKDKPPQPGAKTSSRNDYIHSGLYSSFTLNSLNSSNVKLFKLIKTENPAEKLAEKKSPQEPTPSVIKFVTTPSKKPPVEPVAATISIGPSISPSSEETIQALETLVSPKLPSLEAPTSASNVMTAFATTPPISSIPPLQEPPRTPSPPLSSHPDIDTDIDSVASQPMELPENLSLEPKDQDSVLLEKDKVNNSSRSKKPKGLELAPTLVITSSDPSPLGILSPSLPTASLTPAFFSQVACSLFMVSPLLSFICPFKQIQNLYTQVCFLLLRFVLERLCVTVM
Outline: (§1)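 In yeast, human transcription factors were expressed with a GST fusion, then pulled down on glutathione beads and given DNA barcodes. Pooled with a tag-only sample, they were exposed to 200 nmole of a 16-mer random double-stranded DNA library (Tris/NaCl/DTT/glycerol buffer, room temperature, 30 min), washed, crosslinked with 0.1% formaldehyde, proximity-ligated using BsaI/T4 ligase for 1 h at 37 °C, PCR-amplified and read on an Illumina NextSeq500. Each hexamer's frequency of reads for a factor, divided by the matching frequency for the tag-only sample, gives the binding signal.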

[2] = biological target: T2, ELK1 (Homo sapiens, UniProt P19419 1-428)
T2 sequence: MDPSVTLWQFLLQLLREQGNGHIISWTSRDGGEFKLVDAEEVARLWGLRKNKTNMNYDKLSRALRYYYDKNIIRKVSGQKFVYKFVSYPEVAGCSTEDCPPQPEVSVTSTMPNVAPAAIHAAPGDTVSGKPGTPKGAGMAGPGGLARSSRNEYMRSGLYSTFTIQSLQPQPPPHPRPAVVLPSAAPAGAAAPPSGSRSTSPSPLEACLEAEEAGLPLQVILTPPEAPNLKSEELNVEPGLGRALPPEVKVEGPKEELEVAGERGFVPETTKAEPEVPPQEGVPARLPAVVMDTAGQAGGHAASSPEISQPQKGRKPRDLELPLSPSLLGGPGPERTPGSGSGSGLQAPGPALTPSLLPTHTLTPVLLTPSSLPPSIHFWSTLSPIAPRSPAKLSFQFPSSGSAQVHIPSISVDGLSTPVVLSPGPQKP
Outline: as §1

[3] = biological target: T3, GABPA (Homo sapiens, UniProt Q06546 1-454)
T3 sequence: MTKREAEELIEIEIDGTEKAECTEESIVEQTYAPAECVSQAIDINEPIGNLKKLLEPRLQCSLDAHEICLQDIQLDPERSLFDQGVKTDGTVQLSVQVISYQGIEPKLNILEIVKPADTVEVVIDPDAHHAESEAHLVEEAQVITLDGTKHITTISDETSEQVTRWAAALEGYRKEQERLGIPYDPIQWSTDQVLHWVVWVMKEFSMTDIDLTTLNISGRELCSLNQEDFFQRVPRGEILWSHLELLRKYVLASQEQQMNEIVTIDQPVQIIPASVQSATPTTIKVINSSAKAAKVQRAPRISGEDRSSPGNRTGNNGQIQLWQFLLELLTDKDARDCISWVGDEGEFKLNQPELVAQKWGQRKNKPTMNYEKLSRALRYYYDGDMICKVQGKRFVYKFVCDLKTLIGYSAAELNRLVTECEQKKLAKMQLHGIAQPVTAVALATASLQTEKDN
Outline: as §1

[4] = biological target: ELF1 (Homo sapiens, UniProt P32519 1-619)
Outline: as §1

[5] = biological target: T4, EHF (Homo sapiens, UniProt Q9NZC4 1-300)
T4 sequence: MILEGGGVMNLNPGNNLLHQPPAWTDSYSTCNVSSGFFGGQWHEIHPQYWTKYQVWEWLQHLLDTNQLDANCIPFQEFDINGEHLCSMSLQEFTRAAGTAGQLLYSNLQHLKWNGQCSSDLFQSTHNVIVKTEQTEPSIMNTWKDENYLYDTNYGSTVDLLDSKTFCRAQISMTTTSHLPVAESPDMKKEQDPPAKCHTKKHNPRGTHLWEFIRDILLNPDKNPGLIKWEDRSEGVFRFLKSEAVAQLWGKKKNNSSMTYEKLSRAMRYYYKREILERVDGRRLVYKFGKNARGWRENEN
Outline: as §1

[6] = biological target: SPI1 (Homo sapiens, UniProt P17947 1-270)
Outline: as §1

[7] = biological target: T5, ETV2 (Homo sapiens, UniProt O00321 1-342)
T5 sequence: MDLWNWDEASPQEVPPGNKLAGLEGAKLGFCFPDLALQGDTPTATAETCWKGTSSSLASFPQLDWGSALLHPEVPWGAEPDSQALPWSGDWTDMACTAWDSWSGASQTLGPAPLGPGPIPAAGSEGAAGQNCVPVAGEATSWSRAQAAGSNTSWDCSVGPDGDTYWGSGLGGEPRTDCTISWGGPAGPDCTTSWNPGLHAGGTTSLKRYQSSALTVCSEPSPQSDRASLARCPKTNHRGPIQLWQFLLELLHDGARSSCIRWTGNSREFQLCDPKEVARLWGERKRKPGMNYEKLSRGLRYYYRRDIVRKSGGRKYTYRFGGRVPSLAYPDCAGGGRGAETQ
Outline: as §1

[8] = biological target: T6, ELF3 (Homo sapiens, UniProt P78545 1-371)
T6 sequence: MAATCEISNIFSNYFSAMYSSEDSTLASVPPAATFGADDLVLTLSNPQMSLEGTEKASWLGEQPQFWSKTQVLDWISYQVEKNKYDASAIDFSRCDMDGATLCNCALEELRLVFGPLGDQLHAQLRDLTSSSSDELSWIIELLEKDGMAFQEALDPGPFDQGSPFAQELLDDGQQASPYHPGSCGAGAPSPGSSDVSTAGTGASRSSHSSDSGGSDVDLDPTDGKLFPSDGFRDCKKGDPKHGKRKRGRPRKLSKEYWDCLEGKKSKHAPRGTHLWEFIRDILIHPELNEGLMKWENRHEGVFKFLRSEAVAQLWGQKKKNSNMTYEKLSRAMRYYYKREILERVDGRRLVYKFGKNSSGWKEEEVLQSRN
Outline: as §1

[9] = biological target: CRX (Homo sapiens, UniProt O43186 1-299)
Outline: as §1

[10] = biological target: ETV1 (Homo sapiens, UniProt P50549 1-477)
Outline: as §1

[11] = biological target: T7, ETS2 (Homo sapiens, UniProt P15036 1-469)
T7 sequence: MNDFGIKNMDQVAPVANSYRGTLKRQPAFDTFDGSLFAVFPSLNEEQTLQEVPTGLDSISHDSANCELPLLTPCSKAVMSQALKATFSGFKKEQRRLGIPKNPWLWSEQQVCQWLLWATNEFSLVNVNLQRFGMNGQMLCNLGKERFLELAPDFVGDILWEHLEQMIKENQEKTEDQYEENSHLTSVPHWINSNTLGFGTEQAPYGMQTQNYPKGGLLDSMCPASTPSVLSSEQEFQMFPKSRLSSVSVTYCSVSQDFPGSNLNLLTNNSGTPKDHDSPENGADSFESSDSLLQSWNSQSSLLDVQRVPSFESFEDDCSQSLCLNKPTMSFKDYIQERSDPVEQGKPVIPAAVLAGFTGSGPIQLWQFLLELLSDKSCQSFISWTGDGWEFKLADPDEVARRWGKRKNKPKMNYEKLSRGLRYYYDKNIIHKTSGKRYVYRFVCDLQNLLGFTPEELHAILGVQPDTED
Outline: as §1

[12] = biological target: T8, ETV7 (Homo sapiens, UniProt Q9Y603 1-341)
T8 sequence: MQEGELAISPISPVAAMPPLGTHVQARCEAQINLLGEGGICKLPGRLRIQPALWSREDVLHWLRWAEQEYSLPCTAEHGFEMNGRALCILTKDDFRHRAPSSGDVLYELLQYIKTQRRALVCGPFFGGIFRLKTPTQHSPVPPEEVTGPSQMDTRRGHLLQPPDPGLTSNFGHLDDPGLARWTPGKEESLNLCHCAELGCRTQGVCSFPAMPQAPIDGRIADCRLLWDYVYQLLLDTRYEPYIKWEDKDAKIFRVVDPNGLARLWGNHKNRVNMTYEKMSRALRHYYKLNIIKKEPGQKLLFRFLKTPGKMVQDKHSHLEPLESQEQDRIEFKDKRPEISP
Outline: as §1

[13] = biological target: T9, ELF5 (Homo sapiens, UniProt Q9UKW6-2 1-255)
T9 sequence: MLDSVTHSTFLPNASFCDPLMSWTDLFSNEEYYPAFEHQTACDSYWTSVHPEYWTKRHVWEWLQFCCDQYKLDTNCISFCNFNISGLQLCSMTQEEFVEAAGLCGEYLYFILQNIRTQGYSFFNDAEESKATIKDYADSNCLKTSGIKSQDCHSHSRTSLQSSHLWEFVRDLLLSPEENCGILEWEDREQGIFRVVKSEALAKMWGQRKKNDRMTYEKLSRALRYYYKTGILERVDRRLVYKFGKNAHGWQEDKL
Outline: as §1

[14] = biological target: ETV6 (Homo sapiens, UniProt P41212 1-452)
Outline: as §1

CRX, sequence (O43186 whole entry): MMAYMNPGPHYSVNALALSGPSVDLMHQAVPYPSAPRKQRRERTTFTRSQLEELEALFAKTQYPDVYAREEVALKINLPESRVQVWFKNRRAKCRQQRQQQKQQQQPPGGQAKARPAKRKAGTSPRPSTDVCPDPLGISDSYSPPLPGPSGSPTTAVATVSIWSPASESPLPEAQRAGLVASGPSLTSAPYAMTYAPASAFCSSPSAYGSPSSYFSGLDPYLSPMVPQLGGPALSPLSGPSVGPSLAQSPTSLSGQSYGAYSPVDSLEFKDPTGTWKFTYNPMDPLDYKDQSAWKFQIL
ETV6, sequence (P41212 whole entry): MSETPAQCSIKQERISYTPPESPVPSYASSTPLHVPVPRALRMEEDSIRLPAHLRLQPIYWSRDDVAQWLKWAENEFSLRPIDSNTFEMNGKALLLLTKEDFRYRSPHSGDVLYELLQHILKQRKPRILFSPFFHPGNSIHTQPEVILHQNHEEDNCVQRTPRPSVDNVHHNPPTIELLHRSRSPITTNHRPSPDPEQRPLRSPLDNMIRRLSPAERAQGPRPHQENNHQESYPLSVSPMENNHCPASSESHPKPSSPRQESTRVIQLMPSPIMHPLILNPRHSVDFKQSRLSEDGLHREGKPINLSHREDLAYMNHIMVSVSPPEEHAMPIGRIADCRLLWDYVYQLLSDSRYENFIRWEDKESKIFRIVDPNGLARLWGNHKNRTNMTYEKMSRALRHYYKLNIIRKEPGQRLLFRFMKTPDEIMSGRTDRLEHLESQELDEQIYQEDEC
ETV1, sequence (P50549 whole entry): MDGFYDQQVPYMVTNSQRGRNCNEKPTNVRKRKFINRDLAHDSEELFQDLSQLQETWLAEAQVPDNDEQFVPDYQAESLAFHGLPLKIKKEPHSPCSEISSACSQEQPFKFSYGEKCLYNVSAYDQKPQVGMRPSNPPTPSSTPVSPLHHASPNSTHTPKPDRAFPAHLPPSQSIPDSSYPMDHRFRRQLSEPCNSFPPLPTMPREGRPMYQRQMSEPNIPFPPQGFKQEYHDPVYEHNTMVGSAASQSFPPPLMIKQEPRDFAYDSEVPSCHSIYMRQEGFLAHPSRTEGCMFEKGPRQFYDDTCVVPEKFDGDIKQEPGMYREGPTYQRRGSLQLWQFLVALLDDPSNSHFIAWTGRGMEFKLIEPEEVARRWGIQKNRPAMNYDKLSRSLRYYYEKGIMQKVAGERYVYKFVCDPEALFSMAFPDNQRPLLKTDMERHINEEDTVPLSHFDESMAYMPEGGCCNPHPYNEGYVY
ELF1, sequence (P32519 whole entry): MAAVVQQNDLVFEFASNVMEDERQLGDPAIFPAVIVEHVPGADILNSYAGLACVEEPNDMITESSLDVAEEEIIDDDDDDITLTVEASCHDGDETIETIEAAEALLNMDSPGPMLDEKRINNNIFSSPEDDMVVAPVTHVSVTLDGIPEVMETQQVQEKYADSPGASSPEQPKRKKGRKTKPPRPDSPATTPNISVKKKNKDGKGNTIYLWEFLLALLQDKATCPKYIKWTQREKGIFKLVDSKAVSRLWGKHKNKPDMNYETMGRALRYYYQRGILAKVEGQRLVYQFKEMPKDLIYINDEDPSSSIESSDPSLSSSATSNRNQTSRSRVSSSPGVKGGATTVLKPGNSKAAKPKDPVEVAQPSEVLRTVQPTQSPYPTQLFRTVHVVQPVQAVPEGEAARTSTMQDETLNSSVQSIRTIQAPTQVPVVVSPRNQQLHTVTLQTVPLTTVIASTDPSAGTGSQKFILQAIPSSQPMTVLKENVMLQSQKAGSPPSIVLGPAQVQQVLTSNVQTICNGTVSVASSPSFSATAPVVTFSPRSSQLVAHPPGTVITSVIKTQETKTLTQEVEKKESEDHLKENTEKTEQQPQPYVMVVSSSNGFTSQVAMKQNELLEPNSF

How did the binding signal [1] turn out when CTGAGG was run?
The binding signal was 1.02 fold enrichment (6-mer frequency, TF over GST control).

For GCAGGT, which binding signal [1] is on record?
The binding signal was 1.01 fold enrichment (6-mer frequency, TF over GST control).

With CAAAAG as the sequence, how does the binding signal [2] read?
The binding signal was 1.02 fold enrichment (6-mer frequency, TF over GST control).

And the binding signal [3]?
The binding signal was 1.04 fold enrichment (6-mer frequency, TF over GST control).

And the binding signal [4]?
Its binding signal is 1.01 fold enrichment (6-mer frequency, TF over GST control).

What about the binding signal [5] of the same sequence?
Its binding signal is 1 fold enrichment (6-mer frequency, TF over GST control).

And the binding signal [6]?
The binding signal was 1.08 fold enrichment (6-mer frequency, TF over GST control).

And the binding signal [1]?
The binding signal was 1.05 fold enrichment (6-mer frequency, TF over GST control).

And the binding signal [7]?
Its binding signal is 1.05 fold enrichment (6-mer frequency, TF over GST control).

What about the binding signal [8] of the same sequence?
The binding signal was 1.06 fold enrichment (6-mer frequency, TF over GST control).

And the binding signal [9]?
The binding signal was 1.02 fold enrichment (6-mer frequency, TF over GST control).

What about the binding signal [10] of the same sequence?
Its binding signal is 1 fold enrichment (6-mer frequency, TF over GST control).

What about the binding signal [11] of the same sequence?
Its binding signal is 1.04 fold enrichment (6-mer frequency, TF over GST control).

What about the binding signal [12] of the same sequence?
The binding signal was 1 fold enrichment (6-mer frequency, TF over GST control).

And the binding signal [13]?
The binding signal was 1 fold enrichment (6-mer frequency, TF over GST control).

And the binding signal [14]?
The binding signal was 1.01 fold enrichment (6-mer frequency, TF over GST control).

With GTTGAA as the sequence, how does the binding signal [1] read?
The binding signal was 1.01 fold enrichment (6-mer frequency, TF over GST control).
